# This is part of a sample that, as a whole, favours compounds with a hit. Of some 83,000 tested, about 20% had one in any assay.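 Method: cells in 96-well plates; compound added at one concentration; 48 h incubation; percent growth measured; values under 10 scored active.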 Values without a mark were called inactive. Activity calls are given as the source filed them.
# Key:
# Test in all cases: NCI-60 one-dose screen, 48 h (100 = growth as untreated, 0 = no growth, -100 = all killed)
# Settings in all cases: 10 µM unless noted
# HT29 colon = tested on: HT29 colon
# SNB-75 CNS = tested on: SNB-75 CNS
# SNB-19 CNS = tested on: SNB-19 CNS
# U251 CNS = tested on: U251 CNS
# PC-3 prostate = tested on: PC-3 prostate
# SK-MEL-5 melanoma = tested on: SK-MEL-5 melanoma
# UACC-62 melanoma = tested on: UACC-62 melanoma
# SK-MEL-2 melanoma = tested on: SK-MEL-2 melanoma
# SK-MEL-28 melanoma = tested on: SK-MEL-28 melanoma
# LOX IMVI melanoma = tested on: LOX IMVI melanoma
SMILES,growth (HT29 colon),growth (SNB-75 CNS),growth (SNB-19 CNS),growth (U251 CNS),growth (PC-3 prostate),growth (SK-MEL-5 melanoma),growth (UACC-62 melanoma),growth (SK-MEL-2 melanoma),growth (SK-MEL-28 melanoma),growth (LOX IMVI melanoma)
N#Cc1ccc(/C=N/NC(=O)c2[nH]c3ccc(Br)cc3c2-c2ccccc2)s1,5.64% (active),49.7%,29.4%,16.5%,25%,-40.9% (active),23.4%,30.4%,–,–
COc1ccc(/C=N/NC(=O)c2[nH]c3ccc(Br)cc3c2-c2ccccc2)s1,0.251% (active),26.4%,30.6%,30.2%,30.9%,-24.4% (active),42.4%,43.9%,63.6%,–
CC(=O)Oc1ccccc1C(=O)Nc1ccc(C(=O)/C=C/c2cccs2)cc1,110%,113%,101%,99.4%,103%,101%,98.3%,122%,106%,–
Nc1nc(N)c2c(n1)NC(c1ccc(C(F)(F)F)cc1)CC(c1ccc(Nc3nc(NCCO)nc(Nc4ccc(Cl)cc4)n3)cc1)=N2 (stereo not given),-66.6% (active),35.4%,-79.1% (active),-22.3% (active),-31.5% (active),-92.8% (active),-41.5% (active),-80.3% (active),–,–
Cc1ccc(/C=C/c2nn3c(-c4ccco4)nnc3s2)cc1C,109%,96.5%,94.9%,95.7%,89.9%,103%,94.8%,128%,104%,–
COc1ccc(/C=N/NC(=O)c2[nH]c3ccc(Br)cc3c2-c2ccccc2)o1,-26.9% (active),50.3%,30.8%,19.5%,22.6%,-29% (active),43.7%,-13% (active),63.3%,–
COc1ccc(/C=C/C(=O)c2ccc(NC(=O)CSc3nnc(-c4ccc5nc(-c6ccc(Cl)cc6)[nH]c5c4)o3)cc2)cc1,106%,98.5%,106%,96%,82.5%,89.7%,–,–,113%,6.79% (active)
C#Cc1nc(C2=C(C)C(OC(C)=O)/C(=N/OC(C)=O)C2)cs1 (stereo not given),-14.1% (active),-89% (active),78.4%,-13.9% (active),-11.1% (active),89.7%,11.3%,92.8%,–,–
Cn1ccnc1C(=O)/C=C/c1ccc(NC(=O)Nc2ccc(Cl)cc2)cc1,93.6%,74.4%,78.9%,62.6%,78.8%,91.2%,92.2%,110%,89.9%,–
O=C(N/N=C/c1ccc([N+](=O)[O-])o1)c1[nH]c2ccc(Br)cc2c1-c1ccccc1,9.21% (active),17.7%,22%,13.3%,16.2%,-84% (active),6.4% (active),-12.4% (active),55.9%,–
COc1cc(/C=C/C(=O)c2ccccc2)ccc1Oc1nc(NCCO)nc(N2CCOCC2)n1,105%,99.8%,97.8%,88.4%,84.9%,99.3%,92.9%,103%,–,–
COc1cc(/C=C/C(=O)c2cc(OC)c(OC)c(OC)c2)ccc1Oc1nc(NCCO)nc(N2CCOCC2)n1,-21.5% (active),15.2%,12.4%,-36.9% (active),37.7%,3.03% (active),-4.12% (active),-3.2% (active),–,–
O=C(N/N=C/c1ccc(Cl)s1)c1[nH]c2ccc(Br)cc2c1-c1ccccc1,3.1% (active),28.1%,33.2%,16.5%,30.2%,-23% (active),41.4%,13.1%,61.6%,–
C#Cc1nc(C2=C(C)C(=N\O)/C(=N/O)C2)cs1,111%,60%,95.6%,103%,90.6%,99%,91.8%,108%,111%,–

# From PubChem BioAssay (NCI)
